About 83,000 compounds went through this panel and 20% of them were active in at least one assay; those are over-represented in the sample as a whole.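 The endpoint reported here, percent growth, reads 100 for growth as untreated, 0 for no net growth and -100 for all cells dead.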 Unmarked numbers belong to inactive results. The source made the active and inactive calls. The calls were made as follows: active = growth percent below 10; inactive = the rest.
tested on: HL-60(TB) leukemia; assay: NCI-60 one-dose screen, 48 h (100 = growth as untreated, 0 = no growth, -100 = all killed); settings: 10 µM unless noted

| SMILES | growth |
| --- | --- |
| NC1CCC(Nc2nc(NCc3ccc(-c4ccccc4O)nc3)c3ncn(C4CCCC4)c3n2)CC1 (stereo not given) | -41.8% (active) |
| Cc1[nH]c(C(=O)Nc2ccc(C(=O)N3CCNCC3)cc2OC(C)C)c(Cl)c1Cl | 57.4% |
| O=c1oc2ccccc2cc1-c1csc(N=Nc2c(O)[nH]c3ccc(Cl)cc23)n1 | 105% |
| CCCCCN(CCCCC)CC(O)c1cc(C)c2ccc3cc(C(C)C)ccc3c2c1 (stereo not given) | -29.6% (active) |
| COc1cc(-c2nccc3[nH]c(-c4cccc5[nH]ccc45)nc23)cc(OC)c1OC | -41.1% (active) |
| CCCCCCCCC(=O)Nc1ccc(O)cc1 | 61.5% |
| COc1ccc(C(=O)CC(c2ccccc2)C(C#N)c2ccccc2)cc1 (stereo not given) | 87.3% |
| CC1CCC(n2cnc3c(Cl)ncnc32)O1 (stereo not given) | 112% |
| Cc1ccc2cccc(OC(=O)Nc3cccc(C(F)(F)F)c3)c2n1 | 67% |
| CC/C=C\C/C=C\C[C@H](O)C/C=C1/C(=O)C=C[C@@H]1C/C=C\CCCC(=O)OC | -19.5% (active) |
| CN1CCN(Cc2ccc(NC(=O)c3cncc(C#Cc4cnccc4C#N)c3)cc2C(F)(F)F)CC1 | 24.7% |
| O=S=Nc1ccc([N+](=O)[O-])cc1 | 102% |
| COc1ccc(/C=C/C(c2cc(OC)c(OC)c(OC)c2)n2ccnc2)cc1O (stereo not given) | -36.6% (active) |
| Cc1ccc(Cn2c(-c3cccs3)nc3ccccc32)cc1 | 122% |
| CSc1nc(Nc2cccc(NC(=O)CCl)c2)c(C#N)c(-c2cccc([N+](=O)[O-])c2)n1 | 30.3% |
| N#Cc1c(-c2ccccc2)c(C#N)c2c(C#N)c(N)nn2c1N | -17.2% (active) |
| COc1ccc(-c2cn[nH]c2-c2cc(OC)c3c(c2)OCO3)cc1 | -29% (active) |
| CN(C)c1nc(N)nc(Cn2c(-c3nonc3N)nc3ccccc32)n1 | 94.2% |
| COC(=O)Nc1nc2ccc(C(=O)c3ccc(N(C)C4COC4)cc3)cc2[nH]1 | -28.8% (active) |
| CC(CCCC(=O)O)c1ccoc1 (stereo not given) | 97.6% |

| SMILES | growth |
| --- | --- |
| COc1cc(OC)c2sc(-c3ccc(-n4cncc4-c4ccc(OC)c(N)c4)cc3)nc2c1 | 58.4% |
| CCOc1cc(F)c([N+](=O)[O-])cc1[N+](=O)[O-] | -12.6% (active) |
| CCCCCCCSc1ccc(C(=O)O)cc1 | 98.6% |
| COCCn1cc(-c2nc(-c3cn(CCOC)c4ncccc34)cs2)c2ccccc21 | 114% |
| CCCCCCCCC/C(=N\NC(=O)c1ccncc1)c1ccc(O)c(O)c1O | 0.166% (active) |
| O=C1NC(=O)/C(=C\c2ccco2)S1 | 74.2% |
| CCNCc1ccc(O)c2ncccc12 | 13.1% |
| Oc1c(CN2CCCC2)cc(COCc2ccccc2)c2cccnc12 | 10.6% |
| CC(C)(C)OC(=O)N1CC(Cn2cc(C(F)(F)F)c3c(Cl)ncnc32)C1 | -67.5% (active) |
| CCOc1cc2c(cc1OCC)C(c1cc(C)c(O)c(C)c1)NCC2 (stereo not given) | 81.7% |
| CC(C)(C)c1ccc(S(=O)(=O)Oc2ccc(-c3sc4cc(OS(=O)(=O)c5ccc(C(C)(C)C)cc5)ccc4c3C(=O)c3ccc(OCCN4CCCCC4)cc3)cc2)cc1 | 95.3% |
| Clc1ccc2c(NCCCCNc3nc(N4CCCCC4)nc4ccccc34)ccnc2c1 | -69% (active) |
| CSc1ccc2c(c1)C(N1CCN(C)CC1)Cc1ccccc1S2 (stereo not given) | 52.7% |
| C[C@@H](C[C@H](CCO)c1ccccc1)c1ccc2ccccc2c1 | -38.5% (active) |
| CCCCCCc1nc2c(c(C)nn2-c2ccccc2)c2c1CCCCC2 | 108% |
| CCCCCCCCCCOC(=O)c1nn(C(C)=O)c2cc(C)c(C)cc12 | 101% |
| CCN1CCN(CCCN(C[C@H]2Cc3ccccc3CN2)[C@H]2CCCc3cccnc32)CC1 | 62.8% |
| Nc1ccc(S(=O)(=O)Nc2ccsc2-c2nc(-c3ccccc3)no2)cc1 | 35.1% |
| C[N+](C)=c1ccc2nc3c(cc(NCCCNc4cc5oc6cc(=[N+](C)C)ccc-6nc5c5ccccc45)c4ccccc43)oc-2c1 | -7.2% (active) |
| COc1cc(CCn2nnc3c(Nc4ccc(N5CCOCC5)cc4)ncnc32)cc(OC)c1 | 106% |

From PubChem BioAssay (NCI)
